The text below walks through data of PubChem BioAssay (NCI).

What all share (assay): NCI-60 one-dose screen, 48 h (100 = growth as untreated, 0 = no growth, -100 = all killed)
One assay concerns NCI-H226 lung. Particulars: 10 µM unless noted.
Another assay deals with NCI-H322M lung. Particulars: 10 µM unless noted.
Another assay relates to HOP-62 NSCLC. The conditions noted are these: 10 µM unless noted.
For another assay, the system named is SF-295 CNS. Particulars: 10 µM unless noted.
The next assay has as its system HCT-15 colon. The conditions noted are these: 10 µM.
The subject of another assay is SNB-19 CNS. Particulars: 10 µM unless noted.
A further assay concerns SK-MEL-5 melanoma. The conditions noted are these: 10 µM unless noted.
The test system of a further assay is LOX IMVI melanoma. The conditions noted are these: 10 µM unless noted.
For the next assay, the system named is CCRF-CEM leukemia. Particulars: 10 µM unless noted.
The next assay relates to MOLT-4 leukemia. The conditions noted are these: 10 µM.
For a further assay, the system named is RPMI-8226 leukemia. Particulars: 10 µM unless noted.
The subject of another assay is IGROV1 ovarian. The conditions noted are these: 10 µM.
Another assay deals with HCC-2998 colon. Particulars: 10 µM unless noted.
In the next assay the test system is K-562 leukemia. The conditions noted are these: 10 µM unless noted.
The next assay relates to EKVX NSCLC. Particulars: 10 µM unless noted.
The test system of another assay is TK-10 renal. Particulars: 10 µM unless noted.
Another assay relates to SR leukemia. The conditions noted are these: 10 µM.
The subject of another assay is HOP-92 NSCLC. The conditions noted are these: 10 µM unless noted.
In a further assay the test system is NCI-H522 lung. Particulars: 10 µM unless noted.

SMILES strings stand for the structures. The panel holds about 83,000 compounds, 20% with a hit somewhere; the sample as a whole holds those more often.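 Step 1: grow cells in 96-well plates. Step 2: add test compound at a single concentration. Step 3: incubate 48 h. Step 4: record percent growth.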 Unmarked numbers belong to inactive results. Calls of active or inactive are those of the source. The calls were made as follows: active = growth percent below 10; inactive = the rest.

With `CC1COC(=O)C1` (stereo not given), the growth in the assay on NCI-H226 lung is 96.7%; with NCI-H322M lung it was 100%; in the assay with HOP-62 NSCLC, 99.6%; in the assay on SF-295 CNS it was 99.8%; in the assay on HCT-15 colon, 105%; in the assay on SNB-19 CNS it was 105%. For the same molecule, the growth is 99.6% in the assay on SK-MEL-5 melanoma; 100% with LOX IMVI melanoma; 95.4% with CCRF-CEM leukemia; 102% in the assay on MOLT-4 leukemia; 110% in the assay on RPMI-8226 leukemia; 103% in the assay with IGROV1 ovarian. In addition, the growth with HCC-2998 colon was 98.6%.

In the case of `CC[CH2][Pb]([CH2]CC)([CH2]CC)[O]C(=O)C(F)(F)F`, the growth is -61.6% (active) in the assay with NCI-H226 lung; -98.3% (active) in the assay on NCI-H322M lung; -84.3% (active) with HOP-62 NSCLC; 2.17% (active) in the assay with K-562 leukemia; -87.6% (active) in the assay on SF-295 CNS; -98.3% (active) in the assay with SK-MEL-5 melanoma. The growth is -82.3% (active) in the assay with LOX IMVI melanoma, -27.8% (active) in the assay with MOLT-4 leukemia, -78.8% (active) in the assay on IGROV1 ovarian and -84.4% (active) in the assay with HCC-2998 colon.

As to `O=C(N/N=C/c1ccc(N(CCCl)CCCl)cc1)c1cc(=O)[nH]c(=O)[nH]1`, the growth was 5.48% (active) in the assay with NCI-H226 lung; 92.9% with NCI-H322M lung; 87.2% in the assay on SF-295 CNS; 97.8% with HCT-15 colon; 98.9% with SK-MEL-5 melanoma; 93.4% in the assay on LOX IMVI melanoma. The growth in the assay on EKVX NSCLC was 115%; in the assay on TK-10 renal, 109%; with CCRF-CEM leukemia, 66.5%; in the assay with RPMI-8226 leukemia, 86.7%; in the assay with IGROV1 ovarian it was 83.9%; in the assay with HCC-2998 colon, 104%.

`CCC(CC)(c1ccccc1)C(OC(N)=O)c1ccccc1` (stereo not given): the growth was 81.8% in the assay on NCI-H226 lung; 85% in the assay with NCI-H322M lung; 84.7% in the assay with HOP-62 NSCLC; 66% with K-562 leukemia; 71.9% with SF-295 CNS; 80% with HCT-15 colon. In addition, the growth in the assay with SNB-19 CNS was 88.1%; in the assay with SK-MEL-5 melanoma it was 89.5%; with LOX IMVI melanoma, 77.8%; with CCRF-CEM leukemia it was 88.9%; in the assay on MOLT-4 leukemia it was 80.2%; in the assay on SR leukemia, 72.8%. Also, the growth with RPMI-8226 leukemia was 79.7%; in the assay on IGROV1 ovarian, 73.4%.

Take `Cc1cc(NC(=O)/C=C/c2ccc([N+](=O)[O-])cc2)ccc1S(=O)(=O)F`: the growth with NCI-H226 lung is 105%; in the assay on NCI-H322M lung, 84.8%; with HOP-62 NSCLC, 103%; in the assay with K-562 leukemia, 94.7%; in the assay on HCT-15 colon, 98.2%; with SK-MEL-5 melanoma, 100%. For the same molecule, the growth in the assay on TK-10 renal is 96.2%; in the assay on CCRF-CEM leukemia it was 98.2%; in the assay with MOLT-4 leukemia, 89.5%; in the assay on SR leukemia, 81.3%; in the assay with RPMI-8226 leukemia, 87%; with IGROV1 ovarian, 101%. Besides, the growth in the assay on HCC-2998 colon is 102%.

Consider `CNC(=O)Oc1cccc(OC)c1`, for which the growth in the assay on NCI-H226 lung is 102%; in the assay with NCI-H322M lung it was 132%; in the assay with HOP-92 NSCLC, 125%; in the assay with NCI-H522 lung, 96.5%; in the assay on SF-295 CNS it was 121%; in the assay on HCT-15 colon it was 112%. Further, the growth with SNB-19 CNS is 103%; with SK-MEL-5 melanoma, 109%; in the assay with LOX IMVI melanoma it was 100%; in the assay on EKVX NSCLC, 95.5%; in the assay on RPMI-8226 leukemia it was 109%; in the assay with HCC-2998 colon, 105%.

As to `CC(=O)O[C@H]1CCC2C3CCC4=C/C(=N/O)CCC4(C)C3CCC21C` (stereo not given in full), the growth with NCI-H226 lung is 98.1%; with HOP-62 NSCLC, 93.4%; with HOP-92 NSCLC, 89.8%; with NCI-H522 lung, 83.2%; in the assay with K-562 leukemia it was 45.9%; in the assay on HCT-15 colon, 72.3%. The growth is 90.7% with SNB-19 CNS; 87.4% with SK-MEL-5 melanoma; 93% in the assay with LOX IMVI melanoma; 88.5% in the assay with EKVX NSCLC; 103% in the assay with TK-10 renal; 72.6% in the assay with MOLT-4 leukemia. The growth in the assay on IGROV1 ovarian was 87.6%; in the assay with HCC-2998 colon, 83.9%.

As to `c1ccc(-c2ccc3ccccc3[o+]2)cc1`, the growth in the assay with NCI-H226 lung was 85.4%; with HOP-62 NSCLC it was 96.2%; with HOP-92 NSCLC, 83.2%; in the assay on K-562 leukemia, 101%; with SF-295 CNS, 104%; in the assay with HCT-15 colon it was 107%. For the same molecule, the growth with SNB-19 CNS was 93.3%; with SK-MEL-5 melanoma it was 88.8%; with LOX IMVI melanoma, 82.2%; in the assay with EKVX NSCLC, 87.1%; in the assay on TK-10 renal it was 139%; in the assay with CCRF-CEM leukemia, 92.4%. For the same molecule, the growth is 79% in the assay on MOLT-4 leukemia; 84.5% in the assay with SR leukemia; 86.4% with RPMI-8226 leukemia; 82.7% in the assay with IGROV1 ovarian; 108% in the assay with HCC-2998 colon.

Regarding `CNC(=O)Oc1ccccc1`, the growth is 102% in the assay on NCI-H226 lung; 107% in the assay on NCI-H322M lung; 116% in the assay on HOP-62 NSCLC; 109% in the assay on K-562 leukemia; 102% in the assay with HCT-15 colon; 97% in the assay with SNB-19 CNS. Also, the growth is 111% in the assay with CCRF-CEM leukemia; 106% in the assay with MOLT-4 leukemia; 99% with SR leukemia; 96.4% in the assay on RPMI-8226 leukemia; 116% with IGROV1 ovarian; 119% in the assay on HCC-2998 colon.

On to `CN(Cc1cccnc1)N=O`, for which the growth in the assay on NCI-H226 lung was 92.3%; with HOP-62 NSCLC it was 93.1%; in the assay on HOP-92 NSCLC, 95.3%; with NCI-H522 lung it was 89.9%; with K-562 leukemia, 104%; in the assay with SF-295 CNS, 102%. The growth with HCT-15 colon was 100%; in the assay on SNB-19 CNS, 99.9%; in the assay on SK-MEL-5 melanoma, 103%; with EKVX NSCLC, 99.9%; in the assay on TK-10 renal, 91.6%; with MOLT-4 leukemia, 102%. The growth is 98.4% with SR leukemia, 102% in the assay on RPMI-8226 leukemia, 99.7% in the assay with IGROV1 ovarian and 112% in the assay on HCC-2998 colon.

With `Cc1ccc2oc(=O)c3c(c2c1)OC(N)=C(C#N)C3c1ccco1` (stereo not given), the growth was 91.9% in the assay with NCI-H226 lung; 98.8% with NCI-H322M lung; 102% with HOP-92 NSCLC; 91.6% with NCI-H522 lung; 98% with SF-295 CNS; 103% in the assay with HCT-15 colon. Moreover, the growth in the assay with SNB-19 CNS was 96.9%; in the assay on SK-MEL-5 melanoma it was 101%; in the assay on LOX IMVI melanoma, 96.8%; in the assay on EKVX NSCLC, 94.9%; in the assay with TK-10 renal, 108%; in the assay with CCRF-CEM leukemia it was 96.4%. The growth was 107% with MOLT-4 leukemia; 107% in the assay with SR leukemia; 100% in the assay on RPMI-8226 leukemia; 104% with IGROV1 ovarian; 109% in the assay with HCC-2998 colon.
